Results: PubChem BioAssay (NCATS)
“And” between values parts separate entries of the source, which are not always exact repeats. Equal values may be shown once. A number with no mark means an inactive call. Calls come from the whole dose curve.

molecular target: Glucocorticoid receptor (Homo sapiens) (UniProt P04150); assay: GR-EFC Redistribution (AID 451); settings: CHO-K1 GR-EFC translocation, beta-gal luminescence, 2 h
Description: NIH Molecular Libraries Screening Centers Network [MLSCN]
NIH Chemical Genomics Center [NCGC]
The glucocorticoid receptor (GR) is a cytoplasmic receptor that belongs to the nuclear receptor family of ligand-dependent transcription factors. Upon glucocorticoid binding to its receptor, the glucocorticoid-GR complex translocates into the nucleus, where it binds as a dimer to specific DNA sequences (glucocorticoid response elements), enhancing or suppressing transcription of a wide variety of glucocorticoid-responsive genes. In addition to their important roles in normal physiology and metabolism, glucocorticoids are administered exogenously as treatments for a wide variety of allergic, autoimmune, and neoplastic conditions. Identification of compounds that modulate aspects of GR signalling would be useful in dissecting glucocorticoid response pathways as well as developing GR modulators with more targeted clinical effects.
Traditionally, GR modulators have been identified using receptor binding or direct transactivation assays. However, assays for glucocorticoid-dependent nuclear translocation can also be used to screen for compounds affecting GR signaling.
Immunocytochemical staining has been used to assay for GR translocation, but is not suitable for high throughout screening due to the multiple reagent addition and wash steps required. Recently, a novel cell-based GR assay in Enzyme Fragment Complementation (EFC) format was developed by DiscoveRx (Fremont, CA). The assay uses EFC of b-galactosidase (b-gal) as an indicator of GR-translocation in engineered CHO-K1 biosensor cells. The enzyme acceptor (EA) fragment of b-gal resides in the nucleus , as designed through the use of a proprietary set of sequence additions and modifications. The small peptide enzyme donor (ED) fragment of b-gal is fused directly to the C-terminus of GR, and is localized in the cytoplasm is the absence of receptor signaling. Upon binding to a GR ligand, the complex translocates to the nucleus, where intact enzyme activity is restored by complementation and b-gal activity is detected. We optimized this GR-EFC assay in homogenous 1536-well plate assay format for high throughput screening.
NCGC Assay Protocol Summary:
CHO-K1 cells stably expressing NLS-enzyme acceptor fragment (EA) of b-gal and GR-enzyme donor (ED) fragment of b-gal were maintained in F12 medium (Invitrogen, Carlsbad, CA) at 37 Celsius degrees under a humidified atmosphere containing 5% CO2 and 95% air. The medium contained 10% FBS, 2 mM L-glutamine, 50 U/ml penicillin 50 ug/ml streptomycin, and 250 ug/ml hygromycin and 500 ug/ml G418 (Invitrogen).
GR-translocation was measured beta-gal enzyme activity using the PathHunter Detection Kit containing cell membrane permeablizing reagent and beta-gal substrate (DiscoveRx, Fremont, CA). All compounds were screened as titrations from 0.6 nM to 46 uM final concentration. The assay was performed in 1536-well format as follows:
5 uL cell suspension (1,000 cells)/well
Incubation at 37 Celsius degrees for two hours
1.25 uL 1X detection buffer from the kit supplied by DiscoveRx
Incubation at room temperature for one hour
Read plate in luminescence mode in ViewLux plate reader (PerkinElmer)
Keywords: NIH Roadmap, MLSCN, MLI, MLSMR, GR-EFC, GREFC, qHTS, NCGC
Potency is the fitted concentration of half-maximal effect.

Glucocorticoid receptor (Homo sapiens), sequence (P04150 whole entry, looked up): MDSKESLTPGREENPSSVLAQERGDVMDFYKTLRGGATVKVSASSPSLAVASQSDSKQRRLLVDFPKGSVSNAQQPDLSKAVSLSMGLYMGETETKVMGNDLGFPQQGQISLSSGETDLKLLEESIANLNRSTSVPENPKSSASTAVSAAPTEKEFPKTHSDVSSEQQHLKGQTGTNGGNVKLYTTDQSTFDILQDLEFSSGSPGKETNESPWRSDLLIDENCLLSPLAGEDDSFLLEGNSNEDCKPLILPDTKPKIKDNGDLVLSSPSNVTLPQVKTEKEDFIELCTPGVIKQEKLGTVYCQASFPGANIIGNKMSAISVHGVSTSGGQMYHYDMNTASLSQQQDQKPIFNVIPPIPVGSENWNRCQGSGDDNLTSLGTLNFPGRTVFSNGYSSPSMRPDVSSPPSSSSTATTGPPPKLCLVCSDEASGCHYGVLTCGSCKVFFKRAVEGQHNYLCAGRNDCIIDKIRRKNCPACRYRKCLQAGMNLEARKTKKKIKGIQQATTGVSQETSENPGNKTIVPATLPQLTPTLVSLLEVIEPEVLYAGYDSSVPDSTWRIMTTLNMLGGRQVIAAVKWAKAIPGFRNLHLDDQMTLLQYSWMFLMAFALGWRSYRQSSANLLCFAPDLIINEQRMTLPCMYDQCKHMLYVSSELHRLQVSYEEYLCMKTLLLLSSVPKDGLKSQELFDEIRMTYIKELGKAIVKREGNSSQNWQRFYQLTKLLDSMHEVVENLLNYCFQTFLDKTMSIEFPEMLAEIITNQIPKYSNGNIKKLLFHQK

Row | Compound | Potency
1 | NC(=O)c1ccc(-c2nc(-c3ccc4c(c3)OCO4)c(-c3ccccn3)[nH]2)cc1 | > 46 µM
2 | CN1CCN(CCCN2c3ccccc3Sc3ccc(C(F)(F)F)cc32)CC1 | > 46 µM and > 20.6 µM and > 9.22 µM
3 | Cc1ccc2c(c1)C(=O)[C@@]1(O)CCN(c3ccccc3)C1=N2 | > 46 µM
4 | CCCC(CCC)C(=O)O | > 46 µM
5 | Cc1oncc1C(=O)Nc1ccc(C(F)(F)F)cc1 | > 46 µM and > 20.6 µM
6 | NC(=O)c1cnccn1 | > 46 µM
7 | N[C@@H]1CONC1=O | > 46 µM and > 20.6 µM
8 | O=C1CCc2cc(OCCCCc3nnnn3C3CCCCC3)ccc2N1 | > 46 µM
9 | Cc1cnc(NC(=O)C2=C(O)c3ccccc3S(=O)(=O)N2C)s1 | > 46 µM
10 | Nc1ccc(S(=O)(=O)Nc2ccnn2-c2ccccc2)cc1 | > 46 µM and > 20.6 µM
11 | CCN(c1ccccc1)c1cc(NC)[n+](C)c(C)n1 | > 46 µM
12 | N=c1nc(N2CCCCC2)cc(N)n1O | > 46 µM and > 20.6 µM
13 | CCOC(=O)N1CCC(=C2c3ccc(Cl)cc3CCc3cccnc32)CC1 | > 46 µM
14 | CCC(C)(C)C(=O)O[C@H]1C[C@@H](C)C=C2C=C[C@H](C)[C@H](CC[C@@H]3C[C@@H](O)CC(=O)O3)[C@H]21 | > 46 µM
15 | NC[C@H](O)c1ccc(O)c(O)c1 | > 46 µM
16 | O=c1[nH]cnc2[nH]ncc12 | > 46 µM

Row | Compound | Potency
17 | Cn1cnc([N+](=O)[O-])c1Sc1ncnc2nc[nH]c12 | > 46 µM and > 20.6 µM
18 | Nc1nc2c(ncn2COCCO)c(=O)[nH]1 | > 46 µM and > 20.6 µM
19 | Nc1nc2ccc(OC(F)(F)F)cc2s1 | > 46 µM and > 20.6 µM
20 | CCOC(=O)C1=C[C@@]2(CC)CCCN3CCc4c(n1c1ccccc41)[C@H]32 | > 46 µM and > 20.6 µM
21 | CC(C)C[C@H](NC(=O)[C@@H](O)[C@H](N)Cc1ccccc1)C(=O)O | > 46 µM
22 | Clc1cccc(Cl)c1NC1=NCCN1 | > 46 µM and > 20.6 µM
23 | CC(=O)Oc1ccccc1C(=O)O | > 46 µM
24 | Cc1ccc(N(CC2=NCCN2)c2cccc(O)c2)cc1 | > 46 µM and > 20.6 µM
25 | Cc1cc2c(C(C)C)c(O)c(O)c(C=O)c2c(O)c1-c1c(C)cc2c(C(C)C)c(O)c(O)c(C=O)c2c1O | > 20.6 µM and > 46 µM
26 | Cc1cn[nH]c1 | > 46 µM
27 | NC(N)=NC(=O)c1nc(Cl)c(N)nc1N | > 46 µM and > 20.6 µM
28 | CC(C)(Sc1ccc(CCN(CCCCC2CCCCC2)C(=O)NC2CCCCC2)cc1)C(=O)O | > 46 µM
29 | N#Cc1ccc(C(c2ccc(C#N)cc2)n2cncn2)cc1 | > 20.6 µM
30 | O=NN(CCCl)C(=O)NCCCl | > 46 µM
31 | NNCCc1ccccc1 | > 46 µM and > 20.6 µM
